# Bioassay records from PubChem.
# Vaccinia pol inh = blocks vaccinia virus processive DNA synthesis; normalized absorbance, % (no concentration beside the values); actives 0.94% (n = 46,000); AID 493162; in vitro processive DNA synthesis, absorbance read-out; active compounds read low; in the data active = normalized absorbance mostly below about 85%, no sharp cut-off; inactive = mostly above about 86%
# Hits are given with their value; 0 = inactive; ! = not confirmed by another sample. Shown is part of a subset that was picked to be rich in hits.
SMILES,Vaccinia pol inh
CCCCC(=O)Nc1ccc(-c2csc(-c3ccccc3)n2)cc1,0
O=C1OC(c2ccccc2)C(O)(c2ccccc2)C12CCCCC2 (stereo not given),0
O=C(COC(=O)c1ccccc1)Nc1ccc(F)c(Cl)c1,0
c1cc2c(cc1C1=Nn3cnnc3SC1)OCCO2,0
CCSC1=C(C#N)C(=O)NC(c2ccc(OC)cc2)S1 (stereo not given),0
Nc1c(C(=O)Nc2ccc(Cl)cc2)oc2ccccc12,0
CC[C@H]1OC(=O)[C@H](C)[C@@H](O[C@H]2C[C@@](C)(OC)[C@@H](O)[C@H](C)O2)[C@H](C)[C@@H](O[C@@H]2O[C@H](C)C[C@H](N(C)C)[C@H]2O)[C@](C)(O)C[C@@H](C)C(=O)[C@H](C)[C@@H](O)[C@]1(C)O,22.6!
CC(=O)Nc1ccc(-n2c(C)ccc2C)c(C(=O)O)c1,49
O=C1CC(c2ccccc2)c2c(ccc3ccccc23)N1 (stereo not given),84
C/C(=N/n1cnnc1)c1ccccc1,0
O=C(/C=C/c1ccc(Br)o1)Nc1ccc(F)cc1F,0
Cc1cc2c(=O)n(CC(=O)Nc3ccc(F)cc3F)cnc2s1,0
Cc1ccc(C(=O)Nc2nnc(SCc3ccccc3)s2)cc1,0
CO[C@@]1(NC(=O)C(C(=O)O)c2ccc(O)cc2)C(=O)N2C(C(=O)O)=C(CSc3nnnn3C)CO[C@@H]21 (stereo not given in full),8.0
Cc1ccc(-c2noc(CN(C3CCCCC3)S(=O)(=O)c3ccccc3)n2)cc1,64
COC(=O)c1ccccc1OCC#N,0
O=C(C(NS(=O)(=O)c1ccc(Br)s1)c1ccccc1)N1CCOCC1 (stereo not given),0
O=C(O)CN1C(=O)c2cccc3cccc(c23)C1=O,0
O=C(O)c1cccn1-c1ccc(Br)cc1,0
Cc1cc([S-])c2n(cn[n+]2Cc2ccc(Cl)cc2Cl)n1,0
CC1(C)CC(NC(=S)NC(=O)c2ccccc2)CC(C)(C)N1,0
CSc1ncc(Cl)c(C(=O)Nc2nnc(SCc3ccc(F)cc3)s2)n1,68
COc1ccc2nc(Nc3ccccc3)sc2c1,0
O=C(O)/C=C/C(=O)N1CCN(c2ccccc2)CC1,0
Cc1ccc(-c2cc(C(=O)N3C(C)CCCC3C)[nH]n2)cc1 (stereo not given),0
SMILES,Vaccinia pol inh
O=C(CSc1nc2c(c(=O)n1Cc1ccccc1)SCC2)NC1CCCC1,0
O=S(=O)(NCCNC/C=C/c1ccc(Br)cc1)c1cccc2cnccc12,89
Fc1ccccc1-c1nnc2ccc(C(F)(F)F)cn12,0
O=c1cc(-c2ccccc2)[nH]c(=S)[nH]1,0
CCc1ccc(/C=C2/C(=O)N(c3ccccc3)N=C2C)cc1,0
O=C1NC(=O)C(Cc2ccccc2)S1 (stereo not given),79
CCc1nc2c(cnn2-c2ccc(F)cc2)c(=O)n1-c1ccc(OC)c(Cl)c1,0
CN(C)CC(O)Cn1c2ccccc2c2ccccc21 (stereo not given),0
C(=NCc1cccnc1)c1ccc2c(c1)OCO2,0
Cc1ccc2oc(=O)c3cc(C(=O)NCCN4CCCCC4C)sc3c2c1 (stereo not given),62
COc1cc2c(cc1OC)C(c1ccccc1)CC(=O)N2 (stereo not given),0
NC(C(=O)O)c1ccsc1 (stereo not given),0
COc1ccc(/C(O)=C/c2nc3ccc(C(=O)N4CCOCC4)cc3[nH]c2=O)cc1OC,0
CCOC(=O)Cc1c(C)nc2c(-c3ccccc3)c(C(F)(F)F)nn2c1C,0
Cc1ccc2[nH]c3c(c2c1)C[N+](C)(Cc1ccccc1)CC3 (stereo not given),0
c1ccc(CCNc2nc3ccccc3s2)cc1,0
CC(C)CCNC(=O)c1cc(Sc2ccc(F)cc2)nc2ccccc12,0
O=C(NC(O)C(=O)c1ccccc1)c1ccco1 (stereo not given),0
CCSc1nnc(CNC(=O)c2cccc(OC)c2)n1-c1ccc(F)cc1,0
Cc1ccc(C(=O)CC(C(=O)O)N2CCN(C)CC2)cc1 (stereo not given),0
Cc1nnc(N2C(=N)S/C(=C\c3ccccc3Cl)C2=O)s1,0
O=C(O)c1ccccc1NCc1ccccc1Cl,0
S=c1[nH]c(=S)c2cnc(N3CCc4ccccc43)nc2[nH]1,0
Cc1ccc(C)n1C(CC(=O)O)c1ccsc1 (stereo not given),73
O=C(Oc1ccc(Cl)c2cccnc12)c1ccco1,0
SMILES,Vaccinia pol inh
CCOC(=O)c1ccc2c(c1)c(C)c(C)n2Cc1ccccc1,0
COc1ccc(N=c2cc(-c3ccc(OC)cc3)oc3ccc(O)cc23)cc1,63.4
CN(CC(O)Cn1c2ccccc2c2ccccc21)S(=O)(=O)c1ccc(Cl)cc1 (stereo not given),0
COc1ccc2c(c1)C=C(C(=O)Nc1ccccc1)CO2,0
COC(=O)c1noc(C)c1C(=O)/C=C/N(C)C,40.4
Oc1ccc(N=Cc2ccccc2)cc1-c1nc2ccccc2s1,84
CN(C)/C=C/C(=O)c1ccc2c(c1)CCO2,0
O=S(=O)(c1cccc2cnccc12)N1CCCNCC1,0
O=C(/C=C/c1ccccc1)Nc1ccc(Br)cc1,0
